# Assay outcomes (PubChem BioAssay)
# The list is not random: actives were taken first. Their share in the collection is about 9.9%.
# HPGD block: inhibitors of human 15-hydroxyprostaglandin dehydrogenase (HPGD). Potency, µM, for the others: at the top dose activity change, negative = inhibition, hits mostly inhibitors. actives 4.3% (n = 150,000). AID 894. P15428. purified HPGD, NADH fluorescence kinetic, PGE2 substrate
# Target sequence (P15428 whole entry, looked up): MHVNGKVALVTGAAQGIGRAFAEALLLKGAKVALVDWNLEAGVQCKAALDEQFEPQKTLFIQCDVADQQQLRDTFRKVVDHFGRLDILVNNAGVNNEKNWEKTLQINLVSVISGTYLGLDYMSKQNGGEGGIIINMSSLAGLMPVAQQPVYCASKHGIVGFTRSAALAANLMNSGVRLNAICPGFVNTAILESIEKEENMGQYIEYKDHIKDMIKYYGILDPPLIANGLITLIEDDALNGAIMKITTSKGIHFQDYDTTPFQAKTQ
#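 NADH formation kinetics: reaction with 30 uM PGE2 and 1 mM NAD+ (final), 20 nM enzyme, Tris-HCl pH 8 with Tween 20, after 15 min compound preincubation at room temperature. Fluorescence change, last versus first of five reads.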
# Tau fibril FP: blocks human tau fibril formation measured by polarization. AID 1468. P10636. Potency, µM (top dose mostly 57.7 µM), inactives show at the highest dose activity, negative = inhibition, actives largely listed as inhibitors. actives 0.39% (n = 280,000). K18 P301L tau heparin fibrillization, Alexa594 FP, 6 h; active means well fitted curve in the direction sought with a large enough effect; inconclusive means small, poorly fitted or top-dose-only effect, or another doubt; inactive means no such curve, though single readings can be large; an effect the other way counts as inactive or inconclusive; further: nearly all actives have a fitted effect of over 55% in size
# Target sequence (P10636 561-689 P618L limits assumed): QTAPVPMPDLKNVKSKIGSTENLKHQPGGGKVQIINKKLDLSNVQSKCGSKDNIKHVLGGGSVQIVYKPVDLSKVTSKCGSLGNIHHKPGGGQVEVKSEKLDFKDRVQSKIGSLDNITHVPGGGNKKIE
#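 Compound effects on tau fibrillization are measured by Alexa 594 fluorescence polarization (ex 555, em 632 nm). K18 P301L tau is used at 15 uM with 0.24 uM labeled tracer, and 20 uM heparin induces aggregation over 6 hr at 37 C.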
# Tau fluor cs: counter-screen for tau fibril formation inhibitors. Potency, µM (titrated, usually from 57.7 µM), inactives show top-dose activity change, negative = decrease. tau K18 P301L Alexa594 fluorescence, heparin fibrillization. actives 0.93% (n = 280,000); active means well fitted curve in the direction sought with a large enough effect; inconclusive means small, poorly fitted or top-dose-only effect, or another doubt; inactive means no such curve, though single readings can be large; an effect the other way counts as inactive or inconclusive; further: nearly all actives have a fitted effect of over 55% in size
#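 Human K18 P301L tau (15 uM unlabeled plus 0.24 uM Alexa 594-labeled, final) in 100 mM sodium acetate pH 7 was mixed with compound and 20 uM heparin and incubated 6 hr at 37 C.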
# ALDH1A1 inh: inhibitors of human aldehyde dehydrogenase 1A1 | Purified ALDH1A1, NADH fluorescence, propionaldehyde substrate | actives 7.3% (n = 220,000) | Potency, µM (top dose mostly 75.3 µM), for the others: at the top dose activity, negative = inhibition, usual class: inhibitors | AID 1030;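 further: plate controls were no enzyme wells and a reference inhibitor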
# Tau ThT inhib: blocks human tau fibril formation measured by thioflavin T. actives 2.1% (n = 270,000). recombinant tau K18 P301L, heparin-induced fibrillization, ThT fluorescence. AID 1460. Potency, µM (top dose mostly 57.4 µM), for the others: at the top dose activity, negative = inhibition, actives largely listed as inhibitors; active means well fitted curve in the direction sought with a large enough effect; inconclusive means small, poorly fitted or top-dose-only effect, or another doubt; inactive means no such curve, though single readings can be large; an effect the other way counts as inactive or inconclusive; further: nearly all actives have a fitted effect of over 55% in size
#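 Using a mix of unlabeled (15 uM) and Alexa 594-labeled (0.24 uM) tau K18 P301L, heparin-triggered fibrillization over 6 hr at 37 C was scored by ThT fluorescence.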
# KDM4E inh: JMJD2E (human) inhibition. actives 1.6% (n = 230,000). B2RXH2. Potency, µM (series often up to 57.1 µM), without a hit: at the highest dose activity change, negative = inhibition, hits mostly inhibitors. JMJD2E catalytic domain, FDH-coupled NADH fluorescence (FDH is formaldehyde dehydrogenase). AID 2147;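 further: 0% = wells with enzyme and -100% = buffer wells without enzyme; nearly all actives have a fitted effect of over 50% in size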
# Starred values were filed as active, the others as inactive; ? = inconclusive; . = no result shown; ! = a repeat was not active; [ ] = dose if it differs, or a comment. Unless noted, the call rests on the fitted dose curve; in most records, active means well fitted inhibition curve with a large enough effect (not every such curve was filed as active); inconclusive means small, poorly fitted or top-dose-only effect, or another doubt; inactive means no such curve, though single readings can be large or run the other way. Unless noted, on the % scale 0 is the no-effect control and ±100 the full control effect; potency means the concentration at half of the fitted maximal effect.
SMILES,HPGD block,Tau fibril FP,Tau fluor cs,ALDH1A1 inh,Tau ThT inhib,KDM4E inh
COc1ccccc1N1CCN(C(=O)CSc2nc(-c3ccco3)cc(C(F)(F)F)n2)CC1,-26%,-5%,-23%,7.9µM*,?,-24%
C[C@H]1CCCC2(CC[N+](C)(CCC[N+](C)(C)C)CC2)C1 (stereo partly specified),-6%,.,.,4%[13.5 µM],.,.
N#C/C(=C\c1ccc(O)c([N+](=O)[O-])c1)C(=O)NCc1ccccc1,.,9%,-9%,-11%,16µM*,-1%
COC(=O)/C=C1\SC(N2CCOCC2)=C(c2ccc(OC)cc2)C1=O,.,?,-20%,7.9µM*,28µM*,-13%
Cn1c(-c2ccc3c(c2)OCO3)cnc1NCc1cccc(Cl)c1,?,2%,-12%,14µM*,-18%,?
CC1=CC(=O)N(c2ccn(C)n2)C1=O,.,-13%,-14%,4%,-12%,-6%
COc1ccccc1N(CC(=O)Nc1ccccc1F)S(C)(=O)=O,.,-7%,-3%,.,7%,.
Nc1cc(=O)nc(SCC(=O)Nc2ccccc2)n1-c1ccccc1,-14%,1%,-6%,5%,-4%,7%
CCOC(=O)c1ccc(N/C(=N\S(=O)(=O)c2ccc(F)cc2F)c2ccccc2)cc1,-3%,3%,-8%,-1%,-9%,0%
CCCNC(=O)c1csc2c1CCCCC2,?,5%,-6%,6%,-3%,4%
Cc1cc(C)n2cnnc2n1,.,5%,-10%,.,-7%,?
Cc1coc2cc3oc(=O)c4c(c3cc12)CCC4,-29%,0%,0%,?,-4%,?
CCCCS(=O)(=O)Nc1ccc(Cc2ccncc2)cc1,16µM*,5%,2%,12%,2%,-3%
COC(=O)CCCC1=CC2=CC(=O)C(C)(OC(=O)CCc3ccccc3)C(=O)C2=CO1 (stereo unspecified),-27%,?,?,6%,25µM*!,?
CCOC(=O)CSC(=S)NC(=O)c1ccc(OC)cc1,10µM*,-8%,0%,?,?,8%
Cc1cc(F)ccc1NC(=O)Cn1c(=O)ccc2cc(S(=O)(=O)N3CCC(C)CC3)ccc21,.,-9%,-4%,.,8%,.
C/C(CCc1oc2ccc(Cl)cc2c1-c1ccc(C)o1)=N\O,32µM*,-15%,?,4.5µM*,?,-29%
COc1ccc(S(=O)(=O)NNC(=O)c2sccc2-n2cccc2)cc1,.,-5%,-4%,2.8µM*,-2%,-4%
COc1ccccc1N=Nc1nc(-c2ccccc2)c(-c2ccccc2)[nH]1,-11%,3%,?,22µM*,3.5µM*,7%
CCc1cccc(C)c1NC(=O)c1cccc(N(C)C)c1,14µM*,-5%,-12%,?,?,?
CC(C)(C)NC(=O)c1cccc(NC(=O)c2ccco2)c1,-10%,-2%,0%,6%,4%,11%
CC(C)(C)c1ccc(NC(=O)COC(=O)c2ccc(NS(=O)(=O)c3ccc(F)c(F)c3)cc2)cc1,-12%,28µM*,?,-3%,3%,1%
COc1cc(OC)c(C2CC(=O)N3CN(c4ccccc4C)CSC3=C2C#N)cc1OC (stereo unspecified),8.9µM*,32µM*,-24%,4µM*,28µM*,22µM*
Cc1ccc2ncccc2c1NC(=S)NC(=O)c1ccccc1,.,-5%,1%,?,-3%,-7%
COc1ccc(CNC(=O)Cn2ccc3cc(S(=O)(=O)N4CCCCCC4)ccc32)cc1OC,.,6%,-23%,.,6%,.
Cc1ccc(C)c(NC(=O)CSc2nc3c(c(=O)n2C)SC(C)C3)c1 (stereo unspecified),-17%,-1%,-2%,-8%,-11%,0%
